# PubChem BioAssay
# Calls of active or inactive are those of the source. Unless noted, no rule for the calls is given here.
# Legend:
# [1] = anti-His antibody binders, primary screen, artefact control for SMM control protein annotation, biochemical, small-molecule microarray, 635 nm fluorescence (AID 1128); conditions: anti-His Alexa647 antibody binding, higher = more signal;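 also: score merges feature fluorescence with signal-to-noise for each printed compound spot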
# [2] = tested on: Human papillomavirus type 1a E7 protein (residues 1-88); experiment: HPV1a E7 small-molecule binders, primary screen, biochemical, small-molecule microarray, residues 1-88, 635 nm (AID 1129); conditions: small-molecule microarray binding, fluorescence 635 nm; higher = more signal
# [3] = biological target: Focal adhesion kinase 1 (Homo sapiens) (UniProt Q05397); experiment: small-molecule microarray binders of FAK, primary screen, biochemical, 635/667 nm fluorescence, BSA, DTT (AID 1130); conditions: PTK2 binding, 635 nm fluorescence, higher = more signal;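 also: composite of spot emission at 667 nm and signal to noise over triplicate slides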
# [4] = tested on: Fibrinogen (Alexa647-labelled); experiment: fibrinogen binders on compound microarrays, profiling panel, artefact control for SMM control-protein annotation, biochemical, small-molecule microarray, 635/667 nm fluorescence (AID 1131); conditions: fibrinogen-A647 binding fluorescence, higher = more signal;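 also: z-score merges 667 nm fluorescence with per-spot signal-to-noise over triplicate slides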
# [5] = biological target: Follistatin (Homo sapiens) (UniProt P19883); experiment: follistatin binders on small-molecule microarrays, primary screen, biochemical, small-molecule microarray, 635/667 nm fluorescence (AID 1132); conditions: FST binding, 635 nm fluorescence, higher = more signal
# [6] = biological target: Fibroblast growth factor 2 (Homo sapiens) (UniProt P09038); experiment: FGF2 binders on small-molecule microarrays, primary screen, biochemical, small-molecule microarray, 635/667 nm fluorescence (AID 1133); conditions: small-molecule microarray binding, FGF2, fluorescence 635/667; higher = more signal
# [7] = mitochondrial membrane potential change in A549 cells, profiling panel, cell-based, JC-1 fluorescence, basal, 24 h, 100 nL (AID 1138); conditions: higher = more signal;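 also: A549 lung adenocarcinoma cells under basal conditions with no added stimulus; test concentration not given here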
# Lefty1 = Lefty1 binders on small-molecule microarrays, primary screen, biochemical, small-molecule microarray, 635/667 nm fluorescence (AID 1139); conditions: small-molecule microarray binding, fluorescence 635/667; higher = more signal
# [8] = tested on: wheat germ agglutinin (Triticum aestivum), Alexa647-labelled; experiment: wheat germ agglutinin binders on compound microarrays, profiling panel, artefact control for SMM control-protein annotation, biochemical, small-molecule microarray, 635/667 nm fluorescence (AID 1140); conditions: WGA-A647 binding, 635 nm fluorescence, higher = more signal;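 also: score merges 667 nm feature emission with signal to noise over triplicate slides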
# [9] = biological target: Luciferin 4-monooxygenase (Photinus pyralis) (UniProt P08659); experiment: firefly luciferase enzyme inhibitors, primary screen, biochemical, luminescence, purified enzyme, 2006 set (AID 1141); conditions: SteadyGlo luminescence, 30 min, higher = more signal, called active from +8 up or from −8 down;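 also: cell-free assay with purified firefly luciferase at 100 ng per well in PBS; test concentration not given here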
# [10] = tested on: Wnt5a (protein binding on small-molecule microarray); experiment: Wnt5a binders on small-molecule microarray, primary screen, biophysical, 635/667 nm fluorescence (AID 1142); conditions: 635 nm fluorescence, higher = more signal;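 also: fluorescence read at 667 nm with signal to noise per printed feature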
# [11] = cell viability in Huh7 cells, primary screen, cytotoxicity control for HCV replication inhibitor project, CellTiter-Glo luminescence, basal, 48 h (AID 1143); conditions: Huh7 HCV replicon, higher = more signal, called active from +8 up or from −8 down;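 also: Huh7 hepatoma cells carrying a hepatitis C replication reporter with no stimulus; test concentration not given here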
# [12] = P. aeruginosa biofilm formation inhibitors, primary screen, PAO1 strain, BacTiter-Glo luminescence, LB-PBS (AID 1144); conditions: 12 h, higher = more signal
# [13] = CREB reporter modulators without forskolin, primary screen, cell-based, PC12, CRE-LacZ reporter, unstimulated (AID 1145); conditions: no forskolin, luminescence, 4.5 h, higher = more signal, called active from +8 up or from −8 down
# [14] = CREB reporter modulators under forskolin, primary screen, cell-based, PC12, CRE-LacZ reporter, forskolin-stimulated (AID 1146); conditions: luminescence, 4.5 h, higher = more signal, called active from +8 up or from −8 down;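 also: PC12 cells with 6xCRE LacZ reporter stimulated by forskolin 10 µM; beta-galactosidase reporter signal reflecting CREB driven transcription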
# [15] = biological target: Streptavidin (Streptomyces avidinii) (UniProt P22629); experiment: streptavidin binders on small-molecule microarray, primary screen, artefact control for SMM compound annotation, biophysical, 635/667 nm fluorescence (AID 1147); conditions: streptavidin binding, higher = more signal;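 also: signal reflects streptavidin binding to arrayed compounds as a control protein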
# [16] = small-molecule binders of probe aInhba, primary screen, biochemical, small-molecule microarray, 635/667 nm fluorescence (AID 1148); conditions: higher = more signal;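 also: score merges 667nm spot fluorescence with signal-to-noise for antibody binding to printed compounds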
# Torsin-1A (Homo sapiens) [17] = biological target: Torsin-1A (Homo sapiens) (UniProt O14656); experiment: torsin A binders from cell lysate, primary screen, small-molecule microarray, wild-type, 635/667 nm (AID 1149); conditions: COS7 hTOR1A-WT lysate, 635 nm fluorescence, higher = more signal
# Torsin-1A (Homo sapiens) [18] = biological target: Torsin-1A (Homo sapiens) (UniProt O14656); experiment: small-molecule binders of mutant TOR1A in lysate, primary screen, cell lysate, small-molecule microarray, COS7 lysate, 635/667 nm fluorescence (AID 1150); conditions: COS7 hTOR1A mutant lysate, 635 nm fluorescence, higher = more signal;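 also: score pools 667 nm emission and signal to noise measuring lysate protein binding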
# [19] = tested on: Sonic hedgehog protein (Shh); experiment: small-molecule binders of Shh protein, primary screen, biochemical, small-molecule microarray, 635/667 nm fluorescence (AID 1151); conditions: small-molecule microarray binding, 635 nm fluorescence; higher = more signal;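 also: Shh protein binding to compounds spotted on small-molecule microarray slides; score combines spot fluorescence intensity with signal-to-noise across triplicate slides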
# Sequence of Follistatin (Homo sapiens) (P19883 whole entry, looked up): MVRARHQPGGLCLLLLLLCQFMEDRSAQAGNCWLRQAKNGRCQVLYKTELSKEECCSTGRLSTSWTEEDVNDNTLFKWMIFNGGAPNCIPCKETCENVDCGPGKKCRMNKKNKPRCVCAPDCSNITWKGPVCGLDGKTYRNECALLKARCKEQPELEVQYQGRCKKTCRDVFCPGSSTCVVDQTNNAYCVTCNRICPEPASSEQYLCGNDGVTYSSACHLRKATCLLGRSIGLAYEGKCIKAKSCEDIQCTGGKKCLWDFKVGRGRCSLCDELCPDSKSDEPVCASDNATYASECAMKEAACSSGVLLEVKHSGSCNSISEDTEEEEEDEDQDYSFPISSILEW
# Sequence of Luciferin 4-monooxygenase (Photinus pyralis) (P08659 whole entry, looked up): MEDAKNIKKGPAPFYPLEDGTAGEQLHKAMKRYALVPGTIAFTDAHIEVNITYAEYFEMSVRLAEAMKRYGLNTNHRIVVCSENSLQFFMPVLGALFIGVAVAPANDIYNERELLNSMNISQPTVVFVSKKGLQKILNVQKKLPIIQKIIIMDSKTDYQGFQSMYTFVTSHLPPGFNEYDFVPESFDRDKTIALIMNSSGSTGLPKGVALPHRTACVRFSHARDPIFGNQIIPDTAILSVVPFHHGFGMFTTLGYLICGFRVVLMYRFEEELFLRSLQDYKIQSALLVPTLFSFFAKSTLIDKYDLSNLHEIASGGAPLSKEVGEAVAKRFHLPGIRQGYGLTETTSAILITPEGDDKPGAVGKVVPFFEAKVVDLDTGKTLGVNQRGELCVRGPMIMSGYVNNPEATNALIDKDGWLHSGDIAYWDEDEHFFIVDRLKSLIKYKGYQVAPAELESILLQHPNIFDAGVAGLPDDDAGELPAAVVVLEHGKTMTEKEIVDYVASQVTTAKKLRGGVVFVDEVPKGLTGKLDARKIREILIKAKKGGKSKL
# Sequence of Torsin-1A (Homo sapiens) (O14656 whole entry, looked up): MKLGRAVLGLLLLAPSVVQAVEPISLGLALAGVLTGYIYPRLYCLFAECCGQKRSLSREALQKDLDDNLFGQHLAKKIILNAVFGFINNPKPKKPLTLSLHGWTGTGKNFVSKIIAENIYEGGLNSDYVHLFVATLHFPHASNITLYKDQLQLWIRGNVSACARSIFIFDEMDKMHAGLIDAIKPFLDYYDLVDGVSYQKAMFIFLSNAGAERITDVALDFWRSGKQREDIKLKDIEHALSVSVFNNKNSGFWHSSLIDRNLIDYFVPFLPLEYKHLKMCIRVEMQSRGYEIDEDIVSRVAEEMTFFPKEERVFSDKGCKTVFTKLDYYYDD
# Sequence of Streptavidin (Streptomyces avidinii) (P22629 whole entry, looked up): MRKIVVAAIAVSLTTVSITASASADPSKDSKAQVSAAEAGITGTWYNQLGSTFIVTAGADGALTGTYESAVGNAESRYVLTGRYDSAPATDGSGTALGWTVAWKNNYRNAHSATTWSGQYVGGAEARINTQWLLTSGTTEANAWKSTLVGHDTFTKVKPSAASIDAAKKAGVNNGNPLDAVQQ
# Sequence of Focal adhesion kinase 1 (Homo sapiens) (Q05397 whole entry, looked up): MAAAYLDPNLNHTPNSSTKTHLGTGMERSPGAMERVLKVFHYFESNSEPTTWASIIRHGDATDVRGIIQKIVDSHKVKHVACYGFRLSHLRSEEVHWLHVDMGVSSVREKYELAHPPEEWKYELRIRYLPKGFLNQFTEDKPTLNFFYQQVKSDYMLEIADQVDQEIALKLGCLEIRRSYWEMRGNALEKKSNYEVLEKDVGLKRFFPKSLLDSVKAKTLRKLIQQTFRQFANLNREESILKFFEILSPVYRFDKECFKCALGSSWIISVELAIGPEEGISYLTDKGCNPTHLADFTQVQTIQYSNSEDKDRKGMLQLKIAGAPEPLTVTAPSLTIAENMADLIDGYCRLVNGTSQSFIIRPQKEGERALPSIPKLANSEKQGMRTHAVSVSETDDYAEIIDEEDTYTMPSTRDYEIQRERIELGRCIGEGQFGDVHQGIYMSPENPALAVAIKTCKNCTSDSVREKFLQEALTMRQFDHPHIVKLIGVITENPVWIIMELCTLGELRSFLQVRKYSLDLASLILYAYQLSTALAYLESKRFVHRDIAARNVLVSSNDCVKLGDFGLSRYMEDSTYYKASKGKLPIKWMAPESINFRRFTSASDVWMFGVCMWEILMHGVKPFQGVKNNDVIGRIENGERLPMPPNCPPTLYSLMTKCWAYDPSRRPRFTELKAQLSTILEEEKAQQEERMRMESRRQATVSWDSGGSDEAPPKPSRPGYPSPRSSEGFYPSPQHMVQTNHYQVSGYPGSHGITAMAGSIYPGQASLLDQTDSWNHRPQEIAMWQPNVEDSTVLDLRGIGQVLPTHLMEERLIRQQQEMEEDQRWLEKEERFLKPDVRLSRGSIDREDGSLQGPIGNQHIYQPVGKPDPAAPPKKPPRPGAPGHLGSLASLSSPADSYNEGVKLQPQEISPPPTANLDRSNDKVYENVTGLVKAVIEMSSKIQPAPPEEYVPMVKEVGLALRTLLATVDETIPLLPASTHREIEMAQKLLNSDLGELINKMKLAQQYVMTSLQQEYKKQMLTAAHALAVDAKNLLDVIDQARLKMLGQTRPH
# Sequence of Fibroblast growth factor 2 (Homo sapiens) (P09038 whole entry, looked up): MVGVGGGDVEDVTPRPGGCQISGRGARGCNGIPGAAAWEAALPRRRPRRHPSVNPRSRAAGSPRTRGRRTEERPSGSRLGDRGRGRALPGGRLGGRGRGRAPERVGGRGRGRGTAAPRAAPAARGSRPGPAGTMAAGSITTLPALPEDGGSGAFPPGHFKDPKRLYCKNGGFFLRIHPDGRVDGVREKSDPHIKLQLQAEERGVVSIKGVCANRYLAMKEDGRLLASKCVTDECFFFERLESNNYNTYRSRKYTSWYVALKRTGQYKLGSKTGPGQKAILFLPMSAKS
Structure (SMILES),composite z-score [1],composite z-score [2],composite z-score [3],composite z-score [4],composite z-score [5],composite z-score [6],z-score [7],composite z-score (Lefty1),composite z-score [8],z-score [9],composite z-score [10],z-score [11],z-score [12],z-score [13],z-score [14],composite z-score [15],composite z-score [16],composite z-score (Torsin-1A (Homo sapiens) [17]),composite z-score (Torsin-1A (Homo sapiens) [18]),composite z-score [19]
COCCOC(=O)N1C(=O)[C@@]2(c3cc(C#CCC(C(=O)OC)C(=O)OC)ccc31)[C@H](c1ccc(OCCO)cc1)N1[C@H](c3ccccc3)[C@H](c3ccccc3)OC(=O)[C@H]1[C@@H]2C(=O)N1CCN(c2ncccn2)CC1,1.94,1.25,-0.0555,0.947,1.36,1.23,-1.48,1.29,0.939,-0.506 (inactive),0.672,-4.96 (inactive),-1.65 (inactive),-1.42 (inactive),-0.912 (inactive),0.945,0.122,1.19,0.6,2.09
C=CC1c2cc(O)c(OC)cc2CCN1Cc1sc2ccccc2c1Cl (stereo not given),0.13,0.696,-0.025,0.863,1.28,-0.416,-0.68,0.188,0.983,-0.707 (inactive),0.252,-3.81 (inactive),1.39 (inactive),-0.114 (inactive),1.7 (inactive),1.57,-0.295,-0.425,0.257,-0.0808
CN(C)CCCCNC(=O)[C@H]1C[C@H]2C(=O)N[C@@H](CCCCN(C)C)C(=O)N2[C@H]1c1cccc(OCCO)c1,1.1,0.603,0.29,0.877,1.3,1.23,-0.0557,1.64,1.02,0.709 (inactive),0.83,0.441 (inactive),0.251 (inactive),-1.07 (inactive),-0.535 (inactive),0.329,-0.305,0.68,0.86,2.08
O=C1O[C@@H](c2ccccc2)[C@@H](c2ccccc2)N2[C@@H](c3ccc(O)cc3)[C@]3(C(=O)Nc4ccc(C#CC5=CCCCC5)cc43)[C@@H](C(=O)N3CCN(c4ncccn4)CC3)[C@H]12,0.567,1.19,1.24,0.811,1.22,1.1,-0.367,0.68,0.262,0.745 (inactive),0.326,-3.76 (inactive),-1.07 (inactive),-1.14 (inactive),-0.286 (inactive),0.448,0.0633,0.6,0.836,1.21
CC(C)CCC[C@@H](C)[C@H]1CC[C@@]2(C)C3=C(CC[C@]12C)[C@@]1(C)CC[C@H](OC(=O)c2ccc(Br)cc2)C(C)(C)C1CC3 (stereo not given in full),-0.242,0.595,-0.172,0.487,0.485,0.508,0.367,0.573,0.538,-1.28 (inactive),0.119,-1.17 (inactive),-0.784 (inactive),0.21 (inactive),0.168 (inactive),0.0916,0.054,0.276,0.409,0.384
C=CCN1C(=O)[C@@]2(CCC(=O)OC(C)(C)C)N=C(c3ccc(OCCCO)cc3)O[C@H]2c2ccccc21,2.33,0.909,1.54,0.652,1.23,0.898,-0.758,0.319,0.525,-4.58 (inactive),0.228,-4.68 (inactive),0.324 (inactive),0.573 (inactive),-2.25 (inactive),0.57,0.0588,-0.0862,0.0147,0.832
COCCOC(=O)N1C(=O)[C@@]2(c3cc(C#Cc4ccc(OC)cc4)ccc31)[C@H](C(=O)N1CCCCCCC1)[C@H]1C(=O)O[C@H](c3ccccc3)[C@H](c3ccccc3)N1[C@@H]2c1ccc(O)cc1,-0.0844,1.12,0.277,0.205,1.38,0.541,-1.42,1.04,0.351,-0.0524 (inactive),0.164,-5.16 (inactive),-1.11 (inactive),-1.02 (inactive),-0.841 (inactive),0.123,0.696,0.536,0.864,1.47
Cc1ccc(S[C@]2(C(=O)NCCN3CCOCC3)CC(=O)N(Cc3ccccc3C(F)(F)F)[C@@H]2c2ccc(CO)cc2I)cc1,0.771,-0.0269,0.167,-1.16,-0.562,-0.907,-0.695,-0.87,-0.194,0.622 (inactive),0.0381,-0.984 (inactive),-0.487 (inactive),0.299 (inactive),4.04 (inactive),-1.49,-0.157,0.174,-0.38,-0.245
COCCOC(=O)N1C(=O)[C@@]2(c3cc(C#CC4(O)CCCCCC4)ccc31)[C@H](C(N)=O)[C@H]1C(=O)O[C@H](c3ccccc3)[C@H](c3ccccc3)N1[C@@H]2c1ccc(O)cc1,1.28,1.17,0.124,0.329,1.32,0.869,-0.317,0.754,0.547,-1.4 (inactive),0.179,-1.02 (inactive),0.00701 (inactive),2.25 (inactive),3.59 (inactive),0.184,-0.0645,-0.0243,0.0342,0.778
